Measured values as given in PubChem BioAssay.
Activity calls are given as the source filed them.

Experiments:
[1] = binders of probe aFSTL3 on microarray, primary screen, stem cell growth factor project, biochemical, small-molecule microarray, fluorescence 635/667 (AID 1064); settings: higher = more signal;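 note: measures binding of the biotinylated anti-FSTL3 antibody to printed compounds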
[2] = binders from COS7 lysate, DM2A8 probe, primary screen, torsin A project, cell lysate, small-molecule microarray, fluorescence 635/667 (AID 1065); settings: higher = more signal, COS7 lysate expressing mutant human TOR1A
[3] = binders of probe aFGF2 on microarray, primary screen, stem cell growth factor project, biochemical, small-molecule microarray, fluorescence 635/667 (AID 1067); settings: higher = more signal;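 note: measures binding of biotinylated aFGF2 protein to printed compounds on slides; z-score merges feature fluorescence and signal-to-noise across triplicate slides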
[4] = binders of probe aFGF10 on microarray, primary screen, stem cell growth factor project, biochemical, small-molecule microarray, fluorescence 635/667 (AID 1071); settings: higher = more signal;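 note: score merges 667 nm spot intensity and signal to noise from triplicate slides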
[5] = target: Neurogenic locus notch homolog protein 2 (Homo sapiens) (UniProt Q04721); assay: Notch2 binders on small-molecule microarrays, primary screen, biochemical, small-molecule microarray, 635 nm fluorescence, stem cell growth factors (AID 1073); settings: Notch2 binding, higher = more signal
[6] = target: Pro-neuregulin-1, membrane-bound isoform (Homo sapiens) (UniProt Q02297); assay: NRG1 binders on small-molecule microarrays, primary screen, psychiatric disease protein project, biochemical, small-molecule microarray, fluorescence 635/667 (AID 1075); settings: NRG1 binding, 635 nm fluorescence, higher = more signal;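 note: score combines 667 nm spot fluorescence with signal to noise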
[7] = test system: Neuregulin-1 EGF-like domain; assay: binders of neuregulin-1 EGF-like domain, primary screen, biochemical, small-molecule microarray, 635 nm fluorescence (AID 1081); settings: small-molecule microarray binding, higher = more signal;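 note: binding of the protein to compounds printed on small-molecule microarray slides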
[8] = FRG1 promoter luciferase signal modulators, primary screen, FRG1 inhibition for FSHD, cell-based, C2C12 myotubes, firefly/Renilla luciferase, luminescence (AID 1084); settings: higher = more signal, called active from +8 up or from −8 down
[9] = binders of probe aFST on microarray, primary screen, stem cell growth factor project, biochemical, small-molecule microarray, fluorescence 635/667 (AID 1086); settings: higher = more signal;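 note: score merges 667 nm fluorescence with signal-to-noise of each printed compound spot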
[10] = binders of probe aHhip on microarray, primary screen, stem cell growth factor project, biochemical, small-molecule microarray, fluorescence 635/667 (AID 1087); settings: higher = more signal;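 note: score merges spot fluorescence at 667nm with spot signal to noise ratio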

Neurogenic locus notch homolog protein 2 (Homo sapiens), sequence (Q04721 whole entry, looked up, canonical isoform): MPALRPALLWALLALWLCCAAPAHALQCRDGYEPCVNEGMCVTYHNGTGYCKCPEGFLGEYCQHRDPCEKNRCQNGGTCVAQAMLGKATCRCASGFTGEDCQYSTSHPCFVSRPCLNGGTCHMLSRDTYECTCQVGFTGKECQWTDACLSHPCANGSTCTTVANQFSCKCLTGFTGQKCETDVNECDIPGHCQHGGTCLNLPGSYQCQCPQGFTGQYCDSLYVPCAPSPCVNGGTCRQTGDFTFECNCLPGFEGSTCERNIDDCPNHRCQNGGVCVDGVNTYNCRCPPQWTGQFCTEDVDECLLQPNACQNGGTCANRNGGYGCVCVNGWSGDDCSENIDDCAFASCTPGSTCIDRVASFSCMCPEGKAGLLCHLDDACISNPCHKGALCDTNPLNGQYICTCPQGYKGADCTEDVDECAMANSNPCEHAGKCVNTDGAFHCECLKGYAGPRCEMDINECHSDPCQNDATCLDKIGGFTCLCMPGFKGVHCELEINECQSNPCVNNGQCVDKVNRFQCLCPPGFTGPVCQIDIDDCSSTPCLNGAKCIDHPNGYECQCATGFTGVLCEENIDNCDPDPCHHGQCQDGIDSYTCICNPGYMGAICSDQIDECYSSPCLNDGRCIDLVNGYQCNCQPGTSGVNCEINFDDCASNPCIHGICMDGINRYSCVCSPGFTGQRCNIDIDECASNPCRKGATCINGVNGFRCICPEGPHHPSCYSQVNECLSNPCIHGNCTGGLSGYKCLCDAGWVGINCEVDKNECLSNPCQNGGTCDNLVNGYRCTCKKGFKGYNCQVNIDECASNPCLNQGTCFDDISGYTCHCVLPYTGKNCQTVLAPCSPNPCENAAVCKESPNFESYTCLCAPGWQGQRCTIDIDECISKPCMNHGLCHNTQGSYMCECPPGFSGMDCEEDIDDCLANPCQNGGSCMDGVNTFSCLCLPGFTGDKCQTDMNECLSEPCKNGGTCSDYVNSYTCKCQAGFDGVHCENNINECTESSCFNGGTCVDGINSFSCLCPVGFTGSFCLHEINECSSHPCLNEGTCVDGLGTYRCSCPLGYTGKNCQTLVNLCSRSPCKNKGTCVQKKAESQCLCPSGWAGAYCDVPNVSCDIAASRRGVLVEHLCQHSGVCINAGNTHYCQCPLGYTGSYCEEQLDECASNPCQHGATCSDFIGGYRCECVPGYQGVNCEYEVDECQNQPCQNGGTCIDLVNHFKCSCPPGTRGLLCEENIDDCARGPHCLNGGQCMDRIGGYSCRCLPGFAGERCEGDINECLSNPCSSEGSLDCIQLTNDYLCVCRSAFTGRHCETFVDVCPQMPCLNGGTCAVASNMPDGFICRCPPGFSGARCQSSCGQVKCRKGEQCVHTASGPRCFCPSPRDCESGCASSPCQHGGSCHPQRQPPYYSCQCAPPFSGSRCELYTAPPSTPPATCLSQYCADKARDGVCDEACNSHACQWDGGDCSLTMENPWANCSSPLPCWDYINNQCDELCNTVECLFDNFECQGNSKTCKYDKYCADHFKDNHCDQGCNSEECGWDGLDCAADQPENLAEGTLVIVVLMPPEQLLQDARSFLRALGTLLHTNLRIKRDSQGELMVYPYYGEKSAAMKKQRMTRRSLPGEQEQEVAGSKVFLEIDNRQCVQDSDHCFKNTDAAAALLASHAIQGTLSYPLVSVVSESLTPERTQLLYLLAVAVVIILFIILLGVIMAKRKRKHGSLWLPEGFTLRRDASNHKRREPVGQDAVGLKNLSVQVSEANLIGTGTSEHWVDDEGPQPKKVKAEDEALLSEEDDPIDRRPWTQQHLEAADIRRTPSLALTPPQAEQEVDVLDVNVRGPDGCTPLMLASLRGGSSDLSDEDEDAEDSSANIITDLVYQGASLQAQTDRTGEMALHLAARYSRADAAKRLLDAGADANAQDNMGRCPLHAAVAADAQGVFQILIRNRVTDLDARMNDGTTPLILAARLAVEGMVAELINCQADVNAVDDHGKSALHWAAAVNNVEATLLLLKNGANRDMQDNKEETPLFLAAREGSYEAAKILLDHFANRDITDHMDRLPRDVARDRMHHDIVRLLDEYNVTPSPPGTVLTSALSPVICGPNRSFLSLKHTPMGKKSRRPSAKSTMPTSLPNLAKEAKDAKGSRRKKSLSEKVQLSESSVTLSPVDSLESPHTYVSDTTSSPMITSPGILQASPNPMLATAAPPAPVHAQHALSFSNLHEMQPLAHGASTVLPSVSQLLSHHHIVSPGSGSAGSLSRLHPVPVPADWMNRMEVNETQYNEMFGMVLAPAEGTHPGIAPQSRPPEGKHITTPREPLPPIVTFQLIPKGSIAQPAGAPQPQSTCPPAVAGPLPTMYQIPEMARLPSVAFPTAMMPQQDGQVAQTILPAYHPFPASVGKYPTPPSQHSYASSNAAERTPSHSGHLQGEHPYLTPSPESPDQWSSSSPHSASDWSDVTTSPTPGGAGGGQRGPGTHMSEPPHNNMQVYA
Pro-neuregulin-1, membrane-bound isoform (Homo sapiens), sequence (Q02297 whole entry, looked up, the tested form may be a part, canonical isoform): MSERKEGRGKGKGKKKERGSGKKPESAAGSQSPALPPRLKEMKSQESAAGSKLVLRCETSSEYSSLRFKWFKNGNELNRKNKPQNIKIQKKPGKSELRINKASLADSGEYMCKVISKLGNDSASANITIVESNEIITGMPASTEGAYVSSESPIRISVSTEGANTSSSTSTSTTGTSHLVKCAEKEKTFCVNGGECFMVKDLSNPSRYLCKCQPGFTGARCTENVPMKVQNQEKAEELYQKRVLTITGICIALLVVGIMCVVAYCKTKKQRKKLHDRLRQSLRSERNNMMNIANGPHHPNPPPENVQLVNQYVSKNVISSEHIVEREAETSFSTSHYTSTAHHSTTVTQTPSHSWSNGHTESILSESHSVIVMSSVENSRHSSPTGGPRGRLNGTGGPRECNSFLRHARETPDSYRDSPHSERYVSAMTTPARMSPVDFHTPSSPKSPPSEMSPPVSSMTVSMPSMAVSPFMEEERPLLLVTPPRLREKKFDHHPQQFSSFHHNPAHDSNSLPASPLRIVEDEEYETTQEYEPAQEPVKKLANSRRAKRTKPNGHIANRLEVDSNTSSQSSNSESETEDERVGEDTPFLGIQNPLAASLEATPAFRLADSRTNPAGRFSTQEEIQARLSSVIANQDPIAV

SMILES	composite z-score [1]	composite z-score [2]	composite z-score [3]	composite z-score [4]	composite z-score [5]	composite z-score [6]	composite z-score [7]	z-score [8]	composite z-score [9]	composite z-score [10]
C#CCCCON=C1C[C@@H](O)[C@@H](O)[C@@H]2[C@@H]3C(=O)N(CCC(=O)OCC)C(=O)[C@@H]3CC[C@@H]12	1.93	0.597	-0.0505	-0.0007	-0.835	0.107	-0.307	0.665 (inactive)	0.63	-0.12
O=C1C[C@]2(c3ccc([N+](=O)[O-])cc3)C(=O)N(CCN3CCOCC3)c3cc(CO)ccc3[C@H]2N1CC12CC3CC(CC(C3)C1)C2	-0.0111	-0.624	-0.103	-0.164	-0.35	1.38	-0.273	0.103 (inactive)	0.337	0.312
CCN1C(=O)[C@H]2[C@H]3[C@H](O)[C@H](O)CC(=NOCc4ccccc4)[C@@H]3CC[C@H]2C1=O	-0.239	0.441	-0.197	0.31	0.931	-0.195	0.567	-0.641 (inactive)	0.0882	-0.3
CCOC(=O)C1=CC[C@H]2C(=O)N(CC)C(=O)[C@@H]12	-0.537	0.448	-0.0715	0.772	0.937	0.98	1.11	0.937 (inactive)	0.406	0.176
CCc1cccc(NC(=O)O[C@H]2[C@H](OC(=O)Nc3ccc4c(c3)OCO4)[C@@H](OC(=O)Nc3ccc4c(c3)OCO4)[C@@H](OC)O[C@@H]2CO)c1	-0.263	1.45	0.225	1	1.49	-0.396	1.25	8.02 (active)	0.507	-0.15
CC(CCN1CCc2nc(-c3ccccc3)c(-c3ccccc3)cc2C1)=NO[C@@H](C)c1cn([C@H](CO)Cc2ccccc2)nn1	-0.261	0.608	-0.143	-0.0983	-0.674	0.424	0.124	-0.54 (inactive)	0.0854	-0.189
C[C@@H]1C=CCC(=O)OC[C@H](C)C(=O)OC[C@H]2O[C@H]1C=C[C@H]2O	-0.414	0.304	0.0033	0.44	0.112	-0.175	0.615	-0.538 (inactive)	0.512	0.106
CCCCCN1CC=CC23O[C@@H]4C=CCOC(=O)[C@@H]4[C@H]2C(=O)N(CCCCCCO)[C@@H]3C1=O (stereo not given in full)	0.729	-0.859	-0.133	-0.237	-1.14	2.35	0.975	0.428 (inactive)	-0.823	-0.429
[N-]=[N+]=NCc1ccccc1[C@@H]1OC(c2ccc(OCCCO)cc2)=N[C@]1(Cc1ccccc1)C(=O)N1CCOCC1	0.351	1.51	0.122	0.875	1.55	1.68	1.25	-1.42 (inactive)	0.804	0.778
Cc1ccc(S(=O)(=O)N[C@@H]2COC(=O)[C@H](C)COC(=O)CC=C[C@H]2C)cc1	-0.618	0.133	-0.121	0.305	-0.0058	-0.0185	-0.228	-0.564 (inactive)	-0.0468	0.176
CO[C@@H]1COC(=O)CC=C[C@@H](C)[C@H](OC)COC(=O)[C@H](COCc2ccccc2)NC(=O)CC=C[C@H]1C	0.0122	0.843	-0.0775	-0.0228	-0.0992	-0.673	-0.831	-0.886 (inactive)	-0.455	-0.0618
COC(=O)CC=C[C@H](C)[C@H](CO)NS(=O)(=O)c1ccc(C)cc1	-0.634	0.0049	-0.163	0.476	0.24	-0.0696	0.629	-0.599 (inactive)	0.12	-0.132
COC(=O)CC=C[C@H](C)[C@@H](OCc1ccccc1Br)C(C)C	-0.188	0.398	-0.191	0.189	0.0089	-0.252	-0.334	-0.749 (inactive)	-0.0799	-0.306
CN1C(=O)C2C(C1=O)C1C=C(CCCO)C2C(c2ccc(CN3CCCC3)cc2)N1C (stereo not given)	0.192	0.249	-0.0902	-0.302	-0.291	0.0016	0.725	0.243 (inactive)	-0.424	0.0749
O=C1[C@H]2[C@H]3[C@H](O)[C@H](O)CC(=NOCc4ccccc4)[C@H]3CC[C@H]2C(=O)N1C[C@@H]1CCCO1	-0.493	-0.259	-0.133	0.717	0.564	0.512	0.792	-0.187 (inactive)	0.14	-0.123
CC(=O)OC[C@H]1O[C@H](CCON=C(C)CCN2CCc3nc(-c4ccccc4)c(-c4ccccc4)cc3C2)C=C[C@@H]1OC(C)=O	-0.195	0.472	-0.119	0.173	0.0174	0.266	0.454	1.23 (inactive)	-0.105	0.0749
CO[C@@H]1COC(=O)CCC[C@@H](C)[C@H](OC)COC(=O)CCC[C@H]1C	-0.298	0.743	-0.0982	0.219	0.633	-0.63	0.176	0.462 (inactive)	0.561	0.369
COCCCNC(=O)[C@]1(CCC(=O)OC(C)(C)C)N=C(c2ccc(OCCCO)cc2)O[C@@H]1c1ccccc1N=[N+]=[N-]	0.0081	1.27	0.15	0.891	1.33	1.62	1.36	3.15 (inactive)	1.51	0.107
COc1ccc(O[C@H]2C=C[C@@H](c3ccccc3)O[C@@H]2COC(=O)CCC(C)=NOC[C@@H](C)[C@H](OCc2ccccc2)C(C)C)cc1	-0.404	-0.48	-0.171	-0.14	-1.1	-1.09	-1.02	0.696 (inactive)	-0.504	-0.184
CCCNC(=O)OC[C@H]1O[C@H](CCON=C[C@@H](OC)[C@H](C)C=CCC(=O)OC)C=C[C@@H]1Oc1ccc(OC)cc1	-0.479	0.698	-0.136	-0.192	-0.0065	-0.23	0.614	1.16 (inactive)	-0.0617	-0.0672
O=C1[C@H]2[C@H]3[C@H](O)[C@H](O)CC(=NOCc4ccccc4)[C@@H]3CC[C@H]2C(=O)N1C1CCCCC1	-0.116	0.487	-0.098	0.292	0.0141	1.1	0.564	0.32 (inactive)	0.0422	0.0024
CCOc1ccc(N2C(=O)/C(=C/C=C/c3ccccc3OC)S(=O)(=O)C2c2cccc([N+](=O)[O-])c2)cc1 (stereo not given)	-0.0317	0.232	-0.0906	0.281	0.344	0.903	-0.142	-1.75 (inactive)	0.323	-0.515
COC(=O)[C@@]1(Cc2ccc(F)cc2)[C@@H]2C(=CC(=O)[C@H]2CC(=O)C(=O)N(C)C)CN1C(=O)c1ccccc1	0.581	-0.293	0.293	0.663	1.71	1.49	1.36	-0.524 (inactive)	1.45	2.1
CN(C)C(=O)[C@@]1(Cc2ccccc2)N=C(c2ccc(OCCCO)cc2)O[C@H]1c1ccccc1CN=[N+]=[N-]	1.35	1.92	0.423	1.13	1.46	1.96	1.2	-1.47 (inactive)	1.42	0.898
CC(C)OC(=O)C=C1C[C@@H](c2ccc(C#N)cc2)O[C@@H](c2ccc(C#N)cc2)O1	-0.475	0.334	0.235	1.01	1.68	1.64	1.21	0.0509 (inactive)	1.58	0.233
COCC1=C2[C@@H](CCc3ccccc3)OB(O)C[C@@H]2n2c(=O)n(-c3ccccc3)c(=O)n2C1	-0.163	-0.106	-0.0695	0.882	0.112	-0.391	0.751	-3.23 (inactive)	-0.373	-0.236
CCOC(=O)C1=CCC(c2cc3ccccc3[nH]2)NC1 (stereo not given)	1.31	0.758	-0.0629	-0.355	0.476	0.963	1.13	4.17 (inactive)	0.77	-0.156
